Screen size: about 100,000 compounds; about 4,200 (4.2%) were called active.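 The calls were made as follows: active = single-dose well whose peak fluorescence ratio is a statistical outlier from its plate by either plate-standardised score or position-corrected B-score; inactive = the rest.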 The full list was thinned out, with actives kept by preference.

Voltage-dependent T-type calcium channel subunit alpha-1H (Homo sapiens), sequence (O95180 whole entry, looked up): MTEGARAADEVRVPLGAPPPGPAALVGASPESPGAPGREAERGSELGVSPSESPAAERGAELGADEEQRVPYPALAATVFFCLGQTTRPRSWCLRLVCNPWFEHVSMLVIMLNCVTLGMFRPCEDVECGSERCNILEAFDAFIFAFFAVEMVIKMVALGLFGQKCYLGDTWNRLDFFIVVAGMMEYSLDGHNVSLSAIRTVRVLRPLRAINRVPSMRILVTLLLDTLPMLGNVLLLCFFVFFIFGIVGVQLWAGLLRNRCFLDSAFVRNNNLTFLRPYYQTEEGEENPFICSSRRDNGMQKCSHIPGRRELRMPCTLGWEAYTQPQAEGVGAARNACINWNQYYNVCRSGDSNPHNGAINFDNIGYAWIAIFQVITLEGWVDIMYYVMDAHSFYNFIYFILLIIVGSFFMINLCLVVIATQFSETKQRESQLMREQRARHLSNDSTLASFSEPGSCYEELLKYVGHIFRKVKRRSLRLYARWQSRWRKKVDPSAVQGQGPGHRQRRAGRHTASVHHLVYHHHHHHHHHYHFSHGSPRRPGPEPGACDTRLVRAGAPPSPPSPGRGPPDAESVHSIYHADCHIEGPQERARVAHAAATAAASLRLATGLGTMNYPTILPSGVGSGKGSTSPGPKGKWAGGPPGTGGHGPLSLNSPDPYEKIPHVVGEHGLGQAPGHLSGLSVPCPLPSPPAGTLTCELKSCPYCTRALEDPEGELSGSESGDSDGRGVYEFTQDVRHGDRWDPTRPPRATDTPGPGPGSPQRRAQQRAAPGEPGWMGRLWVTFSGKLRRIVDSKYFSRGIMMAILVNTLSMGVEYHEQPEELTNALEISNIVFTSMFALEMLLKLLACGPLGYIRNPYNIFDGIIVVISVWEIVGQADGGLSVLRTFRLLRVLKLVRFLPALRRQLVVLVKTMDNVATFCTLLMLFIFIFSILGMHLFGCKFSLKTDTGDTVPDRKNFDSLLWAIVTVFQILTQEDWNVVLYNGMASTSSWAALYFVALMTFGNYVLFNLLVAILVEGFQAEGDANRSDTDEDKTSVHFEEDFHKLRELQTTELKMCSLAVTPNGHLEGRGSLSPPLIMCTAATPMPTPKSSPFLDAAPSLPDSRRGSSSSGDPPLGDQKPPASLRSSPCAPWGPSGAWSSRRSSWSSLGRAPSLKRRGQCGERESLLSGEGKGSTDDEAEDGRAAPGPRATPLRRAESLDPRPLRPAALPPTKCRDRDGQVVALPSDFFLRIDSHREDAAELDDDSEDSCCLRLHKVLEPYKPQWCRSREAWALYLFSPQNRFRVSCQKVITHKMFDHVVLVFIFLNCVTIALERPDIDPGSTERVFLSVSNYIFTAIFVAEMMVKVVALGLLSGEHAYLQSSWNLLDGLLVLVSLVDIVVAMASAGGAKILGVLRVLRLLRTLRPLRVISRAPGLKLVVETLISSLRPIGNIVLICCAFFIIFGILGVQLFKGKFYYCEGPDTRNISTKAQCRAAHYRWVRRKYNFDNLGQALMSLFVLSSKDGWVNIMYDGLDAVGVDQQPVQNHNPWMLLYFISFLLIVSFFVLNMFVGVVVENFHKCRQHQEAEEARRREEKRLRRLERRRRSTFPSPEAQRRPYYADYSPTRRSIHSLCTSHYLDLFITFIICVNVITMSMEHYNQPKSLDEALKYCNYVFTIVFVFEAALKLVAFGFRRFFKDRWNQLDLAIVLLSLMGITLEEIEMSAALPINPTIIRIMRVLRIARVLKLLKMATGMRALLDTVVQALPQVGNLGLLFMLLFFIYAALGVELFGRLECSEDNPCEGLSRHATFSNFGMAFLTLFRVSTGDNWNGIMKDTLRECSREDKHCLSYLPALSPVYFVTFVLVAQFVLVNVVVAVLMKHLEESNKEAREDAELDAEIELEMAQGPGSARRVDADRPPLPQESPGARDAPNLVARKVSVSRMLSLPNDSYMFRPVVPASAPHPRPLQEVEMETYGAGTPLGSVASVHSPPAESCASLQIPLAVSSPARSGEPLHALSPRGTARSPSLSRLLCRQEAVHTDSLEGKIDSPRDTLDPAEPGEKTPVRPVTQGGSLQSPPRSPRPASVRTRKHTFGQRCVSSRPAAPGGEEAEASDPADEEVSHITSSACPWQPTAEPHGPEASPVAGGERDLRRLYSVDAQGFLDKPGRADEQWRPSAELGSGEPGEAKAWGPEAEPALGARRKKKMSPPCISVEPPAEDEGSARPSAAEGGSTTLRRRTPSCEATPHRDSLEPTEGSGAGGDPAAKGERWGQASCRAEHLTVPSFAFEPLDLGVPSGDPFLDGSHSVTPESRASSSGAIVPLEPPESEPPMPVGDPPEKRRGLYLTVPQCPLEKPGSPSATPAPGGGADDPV

This assay addresses Voltage-dependent T-type calcium channel subunit alpha-1H (Homo sapiens) (UniProt O95180). Kind of assay: Cav3.2 calcium influx blockers – cell-based, Fluo-4 calcium fluorescence, FDSS, MLSMR library, primary screen (AID 449739). To be noted: Cav3.2-expressing cells, at 10 µM, stronger effect = lower value.
Consider `CC[C@H]1CC2CN3CCc4c([nH]c5ccccc45)C(C(=O)OC)(C2)C13` (stereo not given in full), for which the B-score was -1.28 (inactive).

`COc1cc(Cn2c(N)c(C(=O)NCc3ccco3)c3nc4ccccc4nc32)cc(OC)c1OC`: the B-score was -1.47 (active).

On to `CCCCCn1c(=O)c(C(=O)Nc2c(C)n(C)n(-c3ccccc3)c2=O)c(O)c2ccccc21`, for which the B-score is -7.21 (active).

Regarding `CCCCCCN=C(CC)c1c(O)n(CCCC)c(=O)[nH]c1=O`, the B-score is -6.91 (active).

Turning to `NCC(O)c1ccc(O)cc1` (stereo not given), the B-score is 1.98 (inactive).

Consider `COC(=O)C1=C(c2cc3ccccc3s2)C[C@@H]2CC[C@H]1N2C(=O)NCCO`, for which the B-score was 0.584 (inactive).

Regarding `CCCC[N+]1(C)C2CC(OC(=O)C(CO)c3ccccc3)CC1C1OC12` (stereo not given), the B-score was -0.292 (inactive).

As to `COc1ccc2c(c1O)-c1cccc3c1[C@@H](C2)N(C)CC3`, the B-score is -2.61 (inactive).

On to `CNCC(O)c1cc(F)c(OCc2ccccc2)c(OCc2ccccc2)c1F` (stereo not given), for which the B-score is -0.0158 (inactive).

As for `CN(C)C(=O)NC(O)C(Cl)(Cl)Cl` (stereo not given), the B-score is -0.859 (inactive).

Turning to `CCCCn1c(O)c(C(CC)=NCc2ccco2)c(=O)[nH]c1=O`, the B-score is -0.626 (inactive).

For the compound `CC(C)(C)c1ccc(CN2C(=O)CN=C(c3ccccc3)c3ccccc32)cc1`, the B-score is -5.08 (active).

As to `COC(=O)C1=C(c2cc3ccccc3o2)C[C@@H]2CC[C@H]1N2C(=O)NC1CCCCC1`, the B-score is -0.929 (inactive).

Consider `CCC(=NCCCO)c1c(O)n(-c2ccc(OC)cc2)c(=O)[nH]c1=O`, for which the B-score was -0.0478 (inactive).

For the compound `COC(=O)C1=C(c2ccccc2)C[C@@H]2CC[C@H]1N2C(=O)N1CCCCC1`, the B-score is 0.364 (inactive).

Consider `COC(=O)C1=C(c2ccccc2)C[C@@H]2CC[C@H]1N2C(=O)NCc1ccco1`, for which the B-score is 0.641 (inactive).

As for `COc1c(O)ccc2c1-c1c3c(cc4c1C(C2)N(C)CC4)OCO3` (stereo not given), the B-score is 0.137 (inactive).

`COC(=O)C1=C(c2cc3ccccc3s2)C[C@@H]2CC[C@H]1N2C(=O)NCc1cccc2ccccc12`: the B-score is -4.11 (active).

On to `CCOC(=O)c1c(N)n(Cc2ccccc2)c2nc3ccccc3nc12`, for which the B-score was -0.856 (inactive).

In the case of `C=CC12CN(C)[C@@H]3C4CO[C@H](C[C@H]41)[C@]1(C(=O)Nc4ccccc41)[C@@H]32` (stereo not given in full), the B-score is -0.174 (inactive).

As for `CCOC(=O)c1c(N)n(CCN2CCOCC2)c2nc3ccccc3nc12`, the B-score was 0.618 (inactive).

On to `COc1ccc2c(c1)[C@]13CCCCC1C(C2)N(C)CC3` (stereo not given in full), for which the B-score is 1.06 (inactive).

`Cc1ccc(N(C)C(=O)Oc2cccc3ccc(C)nc23)cc1`: the B-score is -6.07 (active).

Regarding `O=C(COc1ccc2ccccc2c1)N1CCN(Cc2ccncc2)CC1`, the B-score was 0.31 (inactive).

With `CCCCCn1c(=O)c(C(=O)NCc2ccccn2)c(O)c2ccccc21`, the B-score is -1.65 (inactive).

For the compound `C[N+]1(C)CCOC(O)(c2ccc(-c3ccc(C4(O)C[N+](C)(C)CCO4)cc3)cc2)C1` (stereo not given), the B-score is 0.445 (inactive).

For `COC(=O)C1=C(c2cc3ccccc3s2)C[C@@H]2CC[C@H]1N2C(=O)NC(C)C`, the B-score is 0.726 (inactive).

With `C[C@@]1([C@@H](NP(=O)(c2ccccc2)c2ccccc2)c2ccccc2)C[C@H]1CCO`, the B-score is -0.319 (inactive).

Turning to `CC1C2Cn3c(nc4ccccc43)C1N(C)O2` (stereo not given), the B-score was 0.301 (inactive).

With `CC(C)(C)[C@]1(O)C[C@@H]2OC(=O)C[C@@]23C(=O)O[C@@H]2OC(=O)[C@H](O)[C@]213`, the B-score is 0.0998 (inactive).

Values taken from PubChem BioAssay AID449739 (Vanderbilt High Throughput Screening Facility, 2010).
